Compound activity deposited in PubChem BioAssay by National Center for Advancing Translational Sciences (NCATS).
AMA1-RON2 inh: AMA1-RON2 (P. falciparum) interaction inhibition. Potency, µM (highest dose often 58.2 µM), usual class: inhibitors. AlphaScreen AMA1-biotinylated RON2 peptide binding. hit rate 0.2% among 360,000; also: nearly all actives have a fitted effect of over 45% in size
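AMA1 (3D7) with his tag at 25 nM final met compounds first, then biotinylated RON2 peptide at 25 nM; detection used donor plus acceptor beads, 10 µg/mL apiece, read by AlphaScreen after 30 min at room temperature.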
HCV inhibitor: blocks hepatitis C virus. Huh7.5.1 HCVcc-Cre infection, luciferase reporter, 44 h. Potency, µM (series often up to 41.8 µM), hits mostly inhibitors. hit rate 3.4% among 340,000. AID 651820
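Whole-lifecycle infectious HCVcc-Cre system; cells 1,000/well, compound then virus (~0.5 moi) added 4 h after plating, 44 h culture. Luciferase read 15 sec following 15 min substrate incubation, room temp.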
Pf growth 96h: P. falciparum growth inhibition at 96 hours. P. falciparum luciferase reporter growth, 96 h. Potency, µM (highest dose often 28.7 µM), hits mostly inhibitors. hit rate 6.9% among 320,000
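Plates of compound plus infected erythrocytes (2% hematocrit, 0.05% parasitemia final) incubate 96 hours, 37 C, 5% CO2. Detection reagent added; reduced luminescence from the parasites' luciferase reporter flags inhibition.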
Pf growth 48h: P. falciparum growth inhibition at 48 hours (one generation). Potency, µM (top dose mostly 28.7 µM), usual class: inhibitors. hit rate 5.9% among 310,000. AID 504832. P. falciparum luciferase growth in erythrocytes, 48 h
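Read-out is firefly luciferase luminescence from an integrated reporter in P. falciparum, so falling signal marks reduced parasite growth. Infected erythrocytes were at 2% hematocrit and 0.1% parasitemia (final) in Albumax-supplemented RPMI 1640.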
Hits are given with their value; ! = not active in a repeat; [ ] = dose if it differs, or a comment. Most compounds without a hit are left out; they make up all but 11% or so of the library. Calls follow the shape of the dose curve; as a rule, active = well fitted curve in the direction sought with a large enough effect; inconclusive = small, poorly fitted or top-dose-only effect, or another doubt; inactive = no such curve, though single readings can be large; an effect the other way counts as inactive or inconclusive.

O=C(CSc1nc2ccccc2n1CC(=O)N1CCCC1)Nc1nccs1 was read as AMA1-RON2 inh inactive, HCV inhibitor inactive, Pf growth 96h 2.6µM and Pf growth 48h inactive.
For O=C(NC1CCSc2ccccc21)c1cccc([N+](=O)[O-])c1 (stereo unspecified) the results were AMA1-RON2 inh inactive, HCV inhibitor inactive, Pf growth 96h 2.3µM and Pf growth 48h 1.5µM.
Screening Cc1ccc2[nH]c(=O)c(CN(C(=O)c3cccs3)c3ccccc3)cc2c1 returned AMA1-RON2 inh inactive, HCV inhibitor inconclusive, Pf growth 96h inconclusive and Pf growth 48h inactive.
Screening CCCCCc1cc(=O)oc2c(C(CCN3CCCC(C)C3)c3cc(OC)c(OC)c(OC)c3)c(OC)cc(OC)c12 (stereo unspecified) returned AMA1-RON2 inh inactive, HCV inhibitor inactive[8.37 µM], Pf growth 96h 0.37µM and Pf growth 48h 2.62µM.
Screening Cc1cc(C)cc(NC(=S)NC2CC3CCC(C2)N3Cc2ccco2)c1 (stereo unspecified) returned AMA1-RON2 inh inactive, HCV inhibitor inactive, Pf growth 96h 2.3µM and Pf growth 48h inconclusive.
`O=[N+]([O-])c1ccc(O)c([N+](=O)[O-])c1` gave AMA1-RON2 inh inactive and HCV inhibitor inconclusive.
`O=C(/C=C/c1ccco1)Nc1ccc(CN2CCOCC2)cc1` gave AMA1-RON2 inh inactive, HCV inhibitor inactive, Pf growth 96h inactive and Pf growth 48h inactive.
For O=C(NCCOc1nc(N2CCOCC2)nc(N2CCOCC2)n1)Nc1ccccc1 the results were AMA1-RON2 inh inactive, HCV inhibitor inconclusive, Pf growth 96h inactive and Pf growth 48h inactive.
Cc1cc(C(C)(C)C)cc(CN2CCN(S(=O)(=O)c3cccs3)CC2)c1O was read as AMA1-RON2 inh inactive.
Screening CCOC(=O)c1[nH]c(COC(=O)c2ccccc2NC(=O)c2ccco2)c(C(=O)OCC)c1C returned AMA1-RON2 inh inactive, HCV inhibitor inconclusive, Pf growth 96h inconclusive and Pf growth 48h 12µM.
For C[C@@](Cc1ccccc1)(C(=O)O)N1C(=O)c2ccc(C(=O)O)cc2C1=O the results were Pf growth 96h inactive and Pf growth 48h inactive.
Screening Cc1ccc(-n2c3c(cc(C(=O)NCCCN4CCOCC4)c2=O)C(=O)CC(C)(C)C3)cc1 returned AMA1-RON2 inh inactive, HCV inhibitor inactive, Pf growth 96h 0.83µM and Pf growth 48h inactive.
CCc1cc(=O)oc2c(C)c(OC(C)C(=O)N3CC[C@@]4(O)CCCC[C@H]4C3)ccc12 (stereo partly specified) was read as AMA1-RON2 inh inactive, HCV inhibitor 0.89µM, Pf growth 96h 12µM and Pf growth 48h inconclusive.
Screening COc1ccc(NC(=O)c2cccc(Oc3ccc([N+](=O)[O-])cc3Cl)c2)cc1 returned AMA1-RON2 inh inconclusive, HCV inhibitor inconclusive, Pf growth 96h inactive and Pf growth 48h inactive.
COc1ccccc1-c1nnc(-c2ccc(N3CCOCC3)cc2)o1 was read as AMA1-RON2 inh inactive, HCV inhibitor inactive, Pf growth 96h 1.7µM and Pf growth 48h inconclusive.
Screening COc1ccc(N2CCN(CCNC(=O)c3ccc4c(c3)[nH]c(=S)n3c5ccccc5nc43)CC2)cc1 returned AMA1-RON2 inh inactive, HCV inhibitor inactive, Pf growth 96h 10µM and Pf growth 48h inconclusive.
CCn1c(=O)c(C(=O)CN2CCN(S(=O)(=O)c3ccc(C)cc3C)CC2)c(N)n(Cc2ccccc2)c1=O was read as AMA1-RON2 inh inactive, HCV inhibitor inconclusive, Pf growth 96h 8.3µM and Pf growth 48h inconclusive.
`O=C(CSc1nc2ccccc2n1CC(=O)N1CCOCC1)N1CCCC1` gave AMA1-RON2 inh inactive, HCV inhibitor inactive, Pf growth 96h inconclusive and Pf growth 48h inactive.
Screening c1ccc2c(c1)OCCOCCOCCOCCOc1ccccc1OCCOCCOCCO2 returned AMA1-RON2 inh inactive, HCV inhibitor inconclusive, Pf growth 96h 11.7µM and Pf growth 48h inactive.
`O=C(CN1CSCC1=O)N1CCN(S(=O)(=O)c2ccc(Cl)cc2)CC1` gave AMA1-RON2 inh inactive, HCV inhibitor inactive, Pf growth 96h inactive and Pf growth 48h inactive.
`NC(=O)[C@@H]1CCCN1Cc1nc(-c2ccccc2)no1` gave AMA1-RON2 inh inactive, HCV inhibitor inactive, Pf growth 96h inconclusive and Pf growth 48h inactive.
Screening COC(=O)c1cc(C(=O)OC)cc(-n2c(C)cc(C(=O)CC#N)c2C)c1 returned AMA1-RON2 inh inactive, HCV inhibitor inactive and Pf growth 48h 10µM.
CCSc1nnc([C@@H](N)Cc2c[nH]c3ccccc23)o1 was read as AMA1-RON2 inh inactive, HCV inhibitor inactive, Pf growth 96h inactive and Pf growth 48h inactive.
For COc1cc(/C=C2\SC(=Nc3ccccc3)NC2=O)cc(Cl)c1O the results were AMA1-RON2 inh inactive, HCV inhibitor inactive, Pf growth 96h 6.6µM and Pf growth 48h inactive.
Screening Cc1ccccc1Nc1nc(Nc2ccccc2C)nc(SC2=NCCS2)n1 returned AMA1-RON2 inh inactive, HCV inhibitor inconclusive and Pf growth 48h 10µM.
Screening Cc1ccc(-n2nc3c(=O)n(CCCC(=O)NCc4ccccc4C)nc(C)c3c2C)cc1 returned AMA1-RON2 inh inactive, HCV inhibitor inconclusive, Pf growth 96h inconclusive and Pf growth 48h inconclusive.
For CN(CC(=O)Nc1cccc(F)c1)C(=O)c1cn(-c2ccccc2)nc1-c1ccccc1 the results were AMA1-RON2 inh inactive, HCV inhibitor inactive, Pf growth 96h inconclusive and Pf growth 48h inactive.
Screening Cc1ccc(S(=O)(=O)/N=C(\CN2CCOCC2)N2CCCC2)cc1 returned AMA1-RON2 inh inactive, HCV inhibitor inactive and Pf growth 48h inactive.
Screening CC(C)Oc1ccc2ccccc2c1CNC[C@H]1O[C@@H](n2cnc(C(N)=O)n2)[C@H](O)[C@@H]1O returned AMA1-RON2 inh inactive and HCV inhibitor 5µM.
For COc1ccccc1C(=O)NC(=O)CSc1ccc(C)c(C)c1 the results were AMA1-RON2 inh inactive and HCV inhibitor inactive.
`O=C(NCCC1=CCCCC1)C1CCCN(S(=O)(=O)c2cnc[nH]2)C1` (stereo unspecified) gave AMA1-RON2 inh inactive, HCV inhibitor inactive and Pf growth 96h 12µM.
For CSc1nc(C)cc(OCC(=O)N/N=C/c2ccccc2O)n1 the results were AMA1-RON2 inh inactive[11.6 µM], HCV inhibitor 6.31µM, Pf growth 96h inconclusive and Pf growth 48h inactive.
For CCCC1=Nc2cc(C(=O)NCCCOCC)ccc2Sc2ccccc21 the results were AMA1-RON2 inh inactive, HCV inhibitor inconclusive, Pf growth 96h 13µM and Pf growth 48h inconclusive.
Screening CCOc1ccc2nc(NC(=O)CN3CCOCC3)sc2c1 returned AMA1-RON2 inh inactive, HCV inhibitor inactive, Pf growth 96h inactive and Pf growth 48h 4.1µM.
For NS(=O)(=O)c1cccc(NC(=O)c2cc(=O)c3ccccc3o2)c1 the results were AMA1-RON2 inh inactive, HCV inhibitor inactive, Pf growth 96h inactive and Pf growth 48h inactive.
Screening CCOc1ccc2oc(C(=O)NCC(c3ccco3)N(C)C)c(C)c2c1 (stereo unspecified) returned AMA1-RON2 inh inactive, HCV inhibitor inconclusive, Pf growth 96h inconclusive and Pf growth 48h inactive.
For O=C(NC1CCCCC1)c1cc(C2CC2)nn1-c1ccccc1 the results were AMA1-RON2 inh inactive, HCV inhibitor inactive, Pf growth 96h inactive and Pf growth 48h inconclusive.
